# Results reported in the supplement of paper PMC8975748.
# Where a name gives a salt, the structure may show the parent alone. ± gives the standard deviation of the averaged measurements.
# Experiments:
# [1] = test system: Saccharomyces cerevisiae BY4741 SeMeCo community; assay: mean cell size (pixel area) (pixels); higher = larger cells; settings: 10 µM; 24 h; SM minimal medium
# Outline: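 Yeast cells were fixed with paraformaldehyde, imaged by automated confocal microscopy and analysed in Harmony to obtain mean cell pixel area per well. They came from a four-plasmid fluorescent Saccharomyces cerevisiae BY4741 community, each plasmid complementing one auxotrophy and carrying a fluorescent marker. Before imaging, 70 µl of culture at OD600 = 0.3 was incubated for 24 h in SM medium in 384-well plates predosed acoustically with drug (final 10 µM). Values are means of 3 replicates. Same SeMeCo high-content imaging drug screen: Selleck FDA-approved drugs at 10 µM, 24 h in SM medium, 384-well plates, 3 replicates.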
# [2] = test system: Saccharomyces cerevisiae BY4741 SeMeCo community; assay: z-score of subpopulation abundance vs DMSO median, subpopulation auxotrophic for M; higher = larger share of this subpopulation than in DMSO controls; settings: 10 µM; 24 h; SM minimal medium; subpopulation (auxotrophy): M
# Outline: (§1)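 Four plasmids, each restoring a single auxotrophy and encoding a distinct fluorescent protein, were carried by a Saccharomyces cerevisiae BY4741 community. After overnight growth to OD600 1.0 and dilution to 0.3, 70 µl per well was grown for 24 h in minimal SM medium on 384-well plates acoustically predosed with library drugs at 10 µM final. Following paraformaldehyde fixation, automated confocal microscopy was used, with single-auxotroph fluorescent strains defining thresholds and autofluorescence correction. Subpopulation abundance was then scored as a z-score against the vehicle-well median.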
# [3] = test system: Saccharomyces cerevisiae BY4741 SeMeCo community; assay: z-score of subpopulation abundance vs DMSO median, subpopulation auxotrophic for L; higher = larger share of this subpopulation than in DMSO controls; settings: 10 µM; 24 h; SM minimal medium; subpopulation (auxotrophy): L
# Outline: as §1
# [4] = test system: Saccharomyces cerevisiae BY4741 SeMeCo community; assay: z-score of subpopulation abundance vs DMSO median, subpopulation auxotrophic for H; higher = larger share of this subpopulation than in DMSO controls; settings: 10 µM; 24 h; SM minimal medium; subpopulation (auxotrophy): H
# Outline: as §1
# [5] = test system: Saccharomyces cerevisiae BY4741 SeMeCo community; assay: z-score of subpopulation abundance vs DMSO median, subpopulation auxotrophic for LU; higher = larger share of this subpopulation than in DMSO controls; settings: 10 µM; 24 h; SM minimal medium; subpopulation (auxotrophy): LU
# Outline: as §1
# [6] = test system: Saccharomyces cerevisiae BY4741 SeMeCo community; assay: z-score of subpopulation abundance vs DMSO median, subpopulation auxotrophic for LM; higher = larger share of this subpopulation than in DMSO controls; settings: 10 µM; 24 h; SM minimal medium; subpopulation (auxotrophy): LM
# Outline: as §1
# [7] = test system: Saccharomyces cerevisiae BY4741 SeMeCo community; assay: z-score of subpopulation abundance vs DMSO median, subpopulation auxotrophic for HM; higher = larger share of this subpopulation than in DMSO controls; settings: 10 µM; 24 h; SM minimal medium; subpopulation (auxotrophy): HM
# Outline: as §1
# [8] = test system: Saccharomyces cerevisiae BY4741 SeMeCo community; assay: z-score of subpopulation abundance vs DMSO median, subpopulation auxotrophic for UM; higher = larger share of this subpopulation than in DMSO controls; settings: 10 µM; 24 h; SM minimal medium; subpopulation (auxotrophy): UM
# Outline: as §1
# [9] = test system: Saccharomyces cerevisiae BY4741 SeMeCo community; assay: z-score of subpopulation abundance vs DMSO median, subpopulation auxotrophic for HUM; higher = larger share of this subpopulation than in DMSO controls; settings: 10 µM; 24 h; SM minimal medium; subpopulation (auxotrophy): HUM
# Outline: as §1
# [10] = test system: Saccharomyces cerevisiae BY4741 SeMeCo community; assay: z-score of subpopulation abundance vs DMSO median, subpopulation auxotrophic for LUM; higher = larger share of this subpopulation than in DMSO controls; settings: 10 µM; 24 h; SM minimal medium; subpopulation (auxotrophy): LUM
# Outline: as §1
# [11] = test system: Saccharomyces cerevisiae BY4741 SeMeCo community; assay: z-score of subpopulation abundance vs DMSO median, subpopulation auxotrophic for HLUM; higher = larger share of this subpopulation than in DMSO controls; settings: 10 µM; 24 h; SM minimal medium; subpopulation (auxotrophy): HLUM
# Outline: as §1
# [12] = test system: Saccharomyces cerevisiae BY4741 SeMeCo community; assay: z-score of prototroph abundance vs DMSO median; higher = larger share of this subpopulation than in DMSO controls; settings: 10 µM; 24 h; SM minimal medium; subpopulation (auxotrophy): Prototroph
# Outline: as §1
# [13] = test system: Saccharomyces cerevisiae BY4741 SeMeCo community; assay: z-score of subpopulation abundance vs DMSO median, subpopulation auxotrophic for U; higher = larger share of this subpopulation than in DMSO controls; settings: 10 µM; 24 h; SM minimal medium; subpopulation (auxotrophy): U
# Outline: as §1
# [14] = test system: Saccharomyces cerevisiae BY4741 SeMeCo community; assay: z-score of subpopulation abundance vs DMSO median, subpopulation auxotrophic for HU; higher = larger share of this subpopulation than in DMSO controls; settings: 10 µM; 24 h; SM minimal medium; subpopulation (auxotrophy): HU
# Outline: as §1
# [15] = test system: Saccharomyces cerevisiae BY4741 SeMeCo community; assay: z-score of subpopulation abundance vs DMSO median, subpopulation auxotrophic for HL; higher = larger share of this subpopulation than in DMSO controls; settings: 10 µM; 24 h; SM minimal medium; subpopulation (auxotrophy): HL
# Outline: as §1
# [16] = test system: Saccharomyces cerevisiae BY4741 SeMeCo community; assay: z-score of subpopulation abundance vs DMSO median, subpopulation auxotrophic for HLM; higher = larger share of this subpopulation than in DMSO controls; settings: 10 µM; 24 h; SM minimal medium; subpopulation (auxotrophy): HLM
# Outline: as §1
smiles,measurement,setting,value
COc1ccc(C(Cl)=C(c2ccc(OC)cc2)c2ccc(OC)cc2)cc1 [Chlorotrianisene],mean cell size,[1],12.6 ± 0.13
same,z-score of subpopulation abundance,[2],1.26
same,z-score of subpopulation abundance,[3],0.44
same,z-score of subpopulation abundance,[4],1.21
same,z-score of subpopulation abundance,[5],0.41
same,z-score of subpopulation abundance,[6],1.34
same,z-score of subpopulation abundance,[7],1.06
same,z-score of subpopulation abundance,[8],0.15
same,z-score of subpopulation abundance,[9],0.82
same,z-score of subpopulation abundance,[10],0.76
same,z-score of subpopulation abundance,[11],1.18
Clc1ccc(CCC(Cn2ccnc2)Sc2c(Cl)cccc2Cl)cc1 (centres undefined) [Butoconazole],mean cell size,[1],12.08 ± 0.019
same,z-score of prototroph abundance,[12],-10
same,z-score of subpopulation abundance,[2],-8.6
same,z-score of subpopulation abundance,[3],2.88
same,z-score of subpopulation abundance,[13],-0.41
same,z-score of subpopulation abundance,[4],36.2
same,z-score of subpopulation abundance,[5],-0.9
same,z-score of subpopulation abundance,[6],-2.25
same,z-score of subpopulation abundance,[14],7.63
same,z-score of subpopulation abundance,[8],0.29
same,z-score of subpopulation abundance,[15],31.6
same,z-score of subpopulation abundance,[16],27.1
same,z-score of subpopulation abundance,[9],5.14
same,z-score of subpopulation abundance,[10],3.75
same,z-score of subpopulation abundance,[11],32.1
OC(CCN1CCCCC1)(c1ccccc1)C1CCCCC1 (centres undefined) [Trihexyphenidyl hydrochloride],mean cell size,[1],12.5 ± 0.24
same,z-score of prototroph abundance,[12],-0.03
same,z-score of subpopulation abundance,[2],0.49
same,z-score of subpopulation abundance,[3],0.5
same,z-score of subpopulation abundance,[13],0.45
same,z-score of subpopulation abundance,[4],-0.13
same,z-score of subpopulation abundance,[5],1.04
same,z-score of subpopulation abundance,[14],-0.18
same,z-score of subpopulation abundance,[15],-0.03
same,z-score of subpopulation abundance,[16],0.68
same,z-score of subpopulation abundance,[9],-0.31
same,z-score of subpopulation abundance,[10],0.73
same,z-score of subpopulation abundance,[11],-0.13
Clc1ccc(COC(Cn2ccnc2)c2ccc(Cl)cc2Cl)c(Cl)c1 (centres undefined) [Miconazole],mean cell size,[1],12.5 ± 0.13
same,z-score of prototroph abundance,[12],-9.47
same,z-score of subpopulation abundance,[2],-7.11
same,z-score of subpopulation abundance,[3],-2.13
same,z-score of subpopulation abundance,[13],2.67
same,z-score of subpopulation abundance,[4],27.8
same,z-score of subpopulation abundance,[5],4.36
same,z-score of subpopulation abundance,[6],-1.8
same,z-score of subpopulation abundance,[7],0.94
same,z-score of subpopulation abundance,[14],22.4
same,z-score of subpopulation abundance,[8],1.59
same,z-score of subpopulation abundance,[15],7.22
same,z-score of subpopulation abundance,[16],12.2
same,z-score of subpopulation abundance,[10],0.67
COC(=O)Nc1nc2cc(C(=O)c3ccccc3)ccc2[nH]1 [Mebendazole],mean cell size,[1],12.07 ± 0.077
same,z-score of prototroph abundance,[12],-1.69
same,z-score of subpopulation abundance,[2],-0.56
same,z-score of subpopulation abundance,[3],0.37
same,z-score of subpopulation abundance,[13],1.91
same,z-score of subpopulation abundance,[4],1.06
same,z-score of subpopulation abundance,[5],0.33
same,z-score of subpopulation abundance,[7],1.02
same,z-score of subpopulation abundance,[14],1.39
same,z-score of subpopulation abundance,[8],1.89
same,z-score of subpopulation abundance,[16],1.83
same,z-score of subpopulation abundance,[9],1.64
same,z-score of subpopulation abundance,[10],0.4
same,z-score of subpopulation abundance,[11],1.44
Fc1ccc([C@@H]2CCNC[C@H]2COc2ccc3c(c2)OCO3)cc1 [Paroxetine HCl],mean cell size,[1],12.47 ± 0.086
same,z-score of prototroph abundance,[12],0.34
same,z-score of subpopulation abundance,[2],-0.31
same,z-score of subpopulation abundance,[3],-0.43
same,z-score of subpopulation abundance,[13],0.75
same,z-score of subpopulation abundance,[4],0.09
same,z-score of subpopulation abundance,[5],-0.16
same,z-score of subpopulation abundance,[7],-0.49
same,z-score of subpopulation abundance,[14],-1.01
same,z-score of subpopulation abundance,[15],0.14
same,z-score of subpopulation abundance,[16],0.16
same,z-score of subpopulation abundance,[10],-1.08
same,z-score of subpopulation abundance,[11],0.06
CCN(CC)C(=O)[C@@]1(c2ccccc2)C[C@H]1CN [Levomilnacipran Hydrochloride],mean cell size,[1],12.1 ± 0.27
same,z-score of prototroph abundance,[12],-0.02
same,z-score of subpopulation abundance,[2],-0.27
same,z-score of subpopulation abundance,[3],-1.78
same,z-score of subpopulation abundance,[13],1.27
same,z-score of subpopulation abundance,[4],-0.22
same,z-score of subpopulation abundance,[5],-0.02
same,z-score of subpopulation abundance,[6],-1.21
same,z-score of subpopulation abundance,[7],-0.69
same,z-score of subpopulation abundance,[14],1.07
same,z-score of subpopulation abundance,[8],0.93
same,z-score of subpopulation abundance,[15],-0.6
same,z-score of subpopulation abundance,[16],-1.07
same,z-score of subpopulation abundance,[10],-0.59
same,z-score of subpopulation abundance,[11],-0.66
COc1cccc2c1C(=O)c1c(O)c3c(c(O)c1C2=O)C[C@@](O)(C(C)=O)C[C@@H]3O[C@H]1C[C@H](N)[C@H](O)[C@H](C)O1 [Daunorubicin HCl],mean cell size,[1],12.78 ± 0.043
same,z-score of prototroph abundance,[12],-0.6
same,z-score of subpopulation abundance,[2],-4.78
same,z-score of subpopulation abundance,[3],-1.28
same,z-score of subpopulation abundance,[13],4.14
same,z-score of subpopulation abundance,[4],0.44
same,z-score of subpopulation abundance,[5],3.27
same,z-score of subpopulation abundance,[6],-1.4
same,z-score of subpopulation abundance,[7],-3.07
same,z-score of subpopulation abundance,[8],0.35
same,z-score of subpopulation abundance,[15],0.73
same,z-score of subpopulation abundance,[16],-0.29
same,z-score of subpopulation abundance,[10],1.18
same,z-score of subpopulation abundance,[11],5.15
